Screening data: PubChem BioAssay, several laboratories
Hits are enriched below; roughly 2.6% of the tested compounds scored in any of these assays.
ABHD5-PLIN5 inh – ABHD5-PLIN5 interaction inhibitors, primary screen, cell lysate, split luciferase complementation, luminescence | Perilipin-5 (Homo sapiens) + 1-acylglycerol-3-phosphate O-acyltransferase ABHD5 (Homo … | Split G. princeps luciferase complementation, 4 h | inhibition, % at 4 µM | actives 0.78% (n = 360,000);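 active means inhibition above the mean inhibition across every tested compound plus 3 SD, cut at about 22% in these data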;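 further: 0% = DMSO only wells and the 100% control is not disclosed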
TLR9-MyD88 inh – inhibitors of TLR9-MyD88 association in cells, primary screen, cell-based, CHO, BLA complementation, fluorescence; Toll-like receptor 9 (Homo sapiens) + Myeloid differentiation primary response protein …; CCF4 FRET ratio; AID 504734, 2011; actives 0.21% (n = 340,000); inhibition, % at 4.98 µM;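 active means inhibition above the mean over all tested compounds plus 3 SD, cut at about 21% in these data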;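 further: 0% = DMSO only wells and 100% = clavulanate BLA inhibitor control wells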
TLR4 MyD88 comp – inhibitors of TLR4-MyD88 association in cells, primary screen, cell-based, HeLa CL3-4, BLA complementation, FRET ratio. AID 861, 2007. HeLa CL3-4 TLR4/MyD88 BLA complementation. inhibition, % at 8.4 µM. Toll-like receptor 4 (Homo sapiens) + Myeloid differentiation primary response protein …. actives 0.18% (n = 200,000); in the data active means inhibition above about 25%;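 further: 0% = vehicle and 100% = reference inhibitor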
Target sequence (O00206 whole entry, looked up): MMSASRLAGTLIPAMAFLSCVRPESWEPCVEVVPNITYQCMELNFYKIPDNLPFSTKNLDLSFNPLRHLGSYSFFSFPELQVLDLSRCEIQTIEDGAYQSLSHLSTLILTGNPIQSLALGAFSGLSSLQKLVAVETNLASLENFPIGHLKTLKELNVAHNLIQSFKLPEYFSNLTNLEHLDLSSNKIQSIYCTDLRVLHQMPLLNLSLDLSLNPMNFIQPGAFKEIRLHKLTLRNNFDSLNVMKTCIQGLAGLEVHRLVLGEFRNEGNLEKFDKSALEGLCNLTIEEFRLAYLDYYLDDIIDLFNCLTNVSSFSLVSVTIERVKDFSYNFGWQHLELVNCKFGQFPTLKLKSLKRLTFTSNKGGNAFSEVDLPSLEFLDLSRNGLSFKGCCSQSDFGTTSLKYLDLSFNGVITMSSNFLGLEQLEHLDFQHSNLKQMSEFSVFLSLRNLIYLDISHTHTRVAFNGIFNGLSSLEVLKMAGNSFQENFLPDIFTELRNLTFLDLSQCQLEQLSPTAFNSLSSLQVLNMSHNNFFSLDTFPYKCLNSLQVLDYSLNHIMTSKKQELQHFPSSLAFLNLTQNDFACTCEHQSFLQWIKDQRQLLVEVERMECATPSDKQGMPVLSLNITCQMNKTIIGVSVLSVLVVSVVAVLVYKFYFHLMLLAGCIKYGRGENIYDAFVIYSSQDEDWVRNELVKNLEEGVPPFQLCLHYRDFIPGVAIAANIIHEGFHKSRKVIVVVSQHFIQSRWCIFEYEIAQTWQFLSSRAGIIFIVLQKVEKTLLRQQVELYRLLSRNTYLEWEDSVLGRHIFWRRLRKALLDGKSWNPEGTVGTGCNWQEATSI
Target sequence (Q99836 whole entry, looked up): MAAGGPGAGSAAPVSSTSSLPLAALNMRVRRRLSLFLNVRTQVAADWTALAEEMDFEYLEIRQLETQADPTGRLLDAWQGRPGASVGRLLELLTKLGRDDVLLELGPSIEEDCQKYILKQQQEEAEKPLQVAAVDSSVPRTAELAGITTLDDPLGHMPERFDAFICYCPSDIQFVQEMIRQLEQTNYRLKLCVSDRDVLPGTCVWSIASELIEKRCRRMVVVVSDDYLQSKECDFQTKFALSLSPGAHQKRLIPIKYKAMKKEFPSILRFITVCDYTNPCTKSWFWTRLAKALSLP
NOD2 RIPK2 PPI – NOD2-RIPK2 binding disruptors in cells, primary screen, fluorescence, CHO cells, BLA complementation | Receptor-interacting serine/threonine-protein kinase 2 (Homo sapiens), O43353 | CCF4 ratio | inhibition, % at 4.98 µM | actives 0.38% (n = 360,000); in the data active means inhibition above about 21%;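 further: 0% = vehicle only and 100% = reference blocker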
Granule exo inh – LAMP-1 surface exposure blockers, TALL-104 cells – cell-based, flow cytometry, MLPCN library, primary screen. TALL-104 LAMP-1 surface exposure; cells stimulated with thapsigargin and PMA. inhibition, % at 10 µM. actives 0.66% (n = 360,000). AID 651702, 2012;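 active means inhibition above about 55%, limit read from the data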
PRMT1 inh – PRMT1 methyltransferase inhibitors, primary screen, biochemical, fluorescence polarization | Protein arginine N-methyltransferase 1 (Homo sapiens), Q99873 | recombinant PRMT1, activity-based probe fluorescence polarization | inhibition, % at 2.79 µM | actives 1.3% (n = 370,000) | AID 652257, 2013;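 active means inhibition above about 21% made by adding two undisclosed values, limit read from the data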
Exocytosis CP01 – inhibitors of lytic granule exocytosis, confirmation, TALL-104 cells, flow cytometry, Cherry Pick01 | AID 651954, 2012 | inhibition, % at 10 µM | actives 11% (n = 1,500) | LAMP-1 externalization; stimulated with PMA plus thapsigargin | shares compounds with Granule exo inh; in the data active means inhibition above about 60%;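 further: 0% = stimulated vehicle wells and 100% = unstimulated wells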
The depositor's hits bear a star; · = not tested or not shown.

SMILES	ABHD5-PLIN5 inh	TLR9-MyD88 inh	TLR4 MyD88 comp	NOD2 RIPK2 PPI	Granule exo inh	PRMT1 inh	Exocytosis CP01
CCCCSCCCNC(=O)c1ccc(CS(=O)(=O)c2ccccc2OC)o1	-1	5	·	-2	94*	-1	-13
COc1cc(C2C(C#N)=C(N)OC3=C2C(=O)CC(C)(C)C3)c([N+](=O)[O-])cc1OC (stereo not given)	-14	0	-3	-2	-1	19	·
Cc1c(Cl)ccc2c(C(O)CBr)cc(-c3ccccc3)nc12 (stereo not given)	-10	-15	·	-7	64*	1	-14
COc1cc(C)cc(OC)c1OCC(=O)Nc1cc(C)on1	-8	-9	·	-4	69*	-2	-4
O=C1C2C3CC(C2C(=O)N1c1cccc(Cl)c1)[C@H](O)C3O (stereo not given in full)	-7	1	·	-4	-2	-1	·
CCOC(=O)c1c(CN2CCN(C)CC2)n(-c2ccccc2)c2cc(Br)c(O)cc12	15	-3	·	11	59*	4	-6
COc1ccc(NC(=O)c2c(N)no[n+]2[O-])cc1	-1	-6	0	3	1	-2	·
C[C@@H]1ON(C)[C@H]2C[C@H]3c4[nH]c5c(-c6ccccc6)cccc5c4CCN3C[C@@H]12	·	·	·	·	·	-3	·
CCN(CC)c1nc(C=Cc2ccc(N(C)C)cc2)c2nccnc2n1	-3	10	·	13	73*	-8	10
CCc1ccccc1N(C)S(=O)(=O)c1ccc(-c2cc(C)no2)s1	-8	2	·	-2	68*	-1	-10
COC(C[C@@H](O)[C@H](C)[C@@H](O)COCc1ccccc1)OC	0	-4	·	9	70*	0	-5
Clc1ccc(/C=C\c2nccc3c2[nH]c2ccccc23)cc1	-14	-74	-107	-57	88*	4	4
COc1ccc(C(=O)C(=O)N2CCN(S(=O)(=O)c3cccc4c(N(C)C)cccc34)CC2)cc1OC	·	·	·	·	·	-6	·
CCSc1nc2c(c(=O)[nH]c(=O)n2C)n1CC(O)COc1ccccc1 (stereo not given)	-6	0	2	-6	87*	9	-2
CCOC(=O)c1ccc(NC(=O)c2sc3nc(N4CCOCC4)c4c(c3c2N)CCCC4)cc1	4	-1	·	-13	93*	18	-13
O=C(Cc1ccc(NC(=O)C2CCN(C(=O)c3ccccc3)CC2)cc1)Nc1cccc(C(=O)N2CCCCC2)c1	10	-13	·	-2	-10	-2	·
CCn1c2ccccc2c2cc(NC(=O)c3ccc(=O)oc3)ccc21	11	·	·	16	78*	13	-4
Cc1ccc(NC(=O)OCCN(C)C(=O)Nc2ccc(C)cc2C)c(C)c1	·	·	·	·	·	1	·
Cc1nc(-c2ccc(Cl)cc2)sc1C1(C)CC(c2ccccc2)=NO1 (stereo not given)	-7	-10	·	1	83*	0	-4
COC(=O)[C@H](N[C@H](/C=C/c1ccccc1)[C@@H](O)Cc1ccccc1)c1ccccc1	·	·	·	·	·	0	·
COc1cc(CN2CCN(C(c3ccccc3)c3ccccc3)CC2)cc(OC)c1OC	5	1	·	9	64*	4	-11
COC(=O)[C@]12C[C@H](CC(=O)NCc3ccccc3)C(=O)N(Cc3ccccc3)C1=C[C@H](C(C)C)O[C@@H]2C1CC1	·	·	·	·	·	0	·
CC(=O)c1ccc(-c2cc([C@H]3[C@H]4C=CC[C@@H](C)[C@@H]4C(=O)N3Cc3ccccc3)ccc2F)cc1	17	-8	·	-2	58*	-1	-14
CCN1CCN(c2ccc(NC(=O)CCc3c(C)nc4c(-c5ccc(F)cc5)c(C)nn4c3C)cc2)CC1	17	-8	-11	5	57*	-2	-10
